Source: PubChem BioAssay (NCI)
Compounds without any hit were thinned out: in the full panel of roughly 83,000, 20% have a hit.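 Single-concentration screen, 48 h exposure, 96-well plates. Endpoint: percent growth. Below 10 = active.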 Active and inactive are the calls of the source.

System: SN12C renal
Test: NCI-60 one-dose screen, 48 h (100 = growth as untreated, 0 = no growth, -100 = all killed)
Conditions: 10 µM unless noted

SMILES | growth
O=C(CN1CCOCC1)Nc1ccc(Cn2nnc3c2C(=O)c2nnn(Cc4ccc(NC(=O)CN5CCOCC5)cc4)c2C3=O)cc1 | -32.1% (active)
COc1ccc2[nH]c(=O)c(/C=C/C(=O)c3ccc(Nc4nccc(-c5ccc6ccccc6c5)n4)cc3)cc2c1 | 94.5% (inactive)
OC(c1cccc(C(F)(F)F)c1)c1cnccc1NC1CCCCCC1 (configuration not stated) | 54.1% (inactive)
CNC(=O)c1cc(Oc2ccc3nc(NC(=O)Nc4ccc(CN5CCOCC5)c(C(F)(F)F)c4)sc3c2)ccn1 | 27.8% (inactive)
O=c1c2cccc3c(Nc4ccccn4)ccc(c32)c2nc3ccccc3n12 | 71.7% (inactive)
CC(C)[C@@H]1CC[C@]2(C(=O)NCCCCN=C(N)N)CC[C@]3(C)[C@H](CC[C@@H]4[C@@]5(C)CCC(=O)C(C)(C)[C@@H]5CC[C@]43C)[C@@H]12 | 60.7% (inactive)
Cc1ccc2c(c1)n([O-])c1cc(Cl)ccc1[n+]2=O | 100% (inactive)
CC(C)(C)n1cc(-c2ccnc(NCCCNS(=O)(=O)c3cccc4ccccc34)c2)c(-c2cccc(O)c2)n1 | 36.7% (inactive)
COc1ccc(-c2cc(=O)[nH]c3c(OC)c4ccccc4c(OC)c23)cc1 | 43.2% (inactive)

System: UO-31 renal
Test: as above
Conditions: 10 µM unless noted

SMILES | growth
COCCOC(=O)C1=C(C)NC(=S)NC1c1ccc2c(c1)OCO2 (configuration not stated) | 87.8% (inactive)
O=S(=O)(Nc1ccc(F)c(Cl)c1)c1ccc(-c2cnc(C3CC3)o2)cc1 | 41.8% (inactive)
NCCN1CCN(c2nccc(-c3ccc4ccccc4c3)n2)CC1 | 12.4% (inactive)
CCN(CC)Cc1cc(Nc2c3ccc(Cl)cc3nc3c(C)cccc23)ccc1O | -96.8% (active)
CCCCNc1ccc2c3c1cccc3c(=O)n1c3ccccc3nc21 | 58.6% (inactive)
O=C1O[C@H]([C@H](O)CO)C(O)=C1O | 99.8% (inactive)
CCC(=O)OCc1cccc(OC)c1 | 92.9% (inactive)
Cc1ccc2cnc(N)c(C#Cc3cncc(C(=O)Nc4ccc(CN5CCN(C)CC5)c(C(F)(F)F)c4)c3)c2c1 | -93.3% (active)
CC#Cc1nc2ccccc2c(=O)[nH]1 | 22.9% (inactive)
COc1cc2c(cc1O)CCc1cc(O)cc(OC)c1-2 | 95.3% (inactive)
CCCCCCCCCCCCS(=O)CC(C)O (configuration not stated) | 95.3% (inactive)
CCN(CC)CCCNc1cccc2c(SCc3ccccc3)ccnc12 | -9.99% (active)
COc1ccc(/C=C2\N=C3Sc4cc(Cl)ccc4C(=O)N3C2=O)cc1 | 65% (inactive)
O=C1C(Cl)=C(Cl)C(=O)c2c1nc1n2CCCC1 | 88.8% (inactive)
CN1CCN(Cc2ccc(NC(=O)c3cncc(C#Cc4c(N)ncc5ccc(C#N)cc45)c3)cc2C(F)(F)F)CC1 | -88.5% (active)
Nc1nc(SCc2ccccc2)c2ncn(C3CCCC3)c2n1 | 89.9% (inactive)
COc1cc(NC(N)=NCC(C)(C)COc2ccc(C(F)(F)F)cc2)cnc1C#N | 29.8% (inactive)
CCCCCCCCCCCCCCCC(=O)OCC1OC(n2cnc3c(=S)nc(N)[nH]c32)C(OC(=O)CCCCCCCCCCCCCCC)C1OC(=O)CCCCCCCCCCCCCCC (configuration not stated) | 50% (inactive)
O=[N+]([O-])c1cccc(-c2nc3sccn3c2-c2ccnc(NCCCNS(=O)(=O)c3ccc(Br)cc3)n2)c1 | 22.7% (inactive)

SMILES | growth
COc1ccc(-c2nc(Nc3cc(C)[nH]n3)c3ccccc3n2)cc1 | 41% (inactive)
O=C1Nc2c(ccc(Cl)c2Cl)/C1=C/c1cc(Br)c(O)c(Br)c1 | 60.4% (inactive)
Nc1nc2ccc(-c3nc4ccc5[nH]ncc5c4c4c3CCC4)cc2s1 | 14.7% (inactive)
Cc1cc(Cl)ccc1Nc1nc(C(F)(F)F)ccc1C(=O)N/N=C/c1ccc(F)cc1 | 2.45% (active)
COc1ccc(C(=O)COc2ccc(/C=C3\Oc4ccc(Cl)cc4C3=O)cc2)cc1 | 83.4% (inactive)
CC[C@@H](C)OC(=O)c1nn(C(C)=O)c2ccccc12 | 92.9% (inactive)
CCN(CC)c1ccc(/C=C/C2=[N+](C)c3ccccc3C2(C)C)cc1 | 22.1% (inactive)
CCCCCCCCCCCCCCCC[N+]1(CC)CCCC1 | 38.3% (inactive)
COc1cc(OC)c(/C=C/c2cc[n+](C)c3ccccc23)c(OC)c1 | 61% (inactive)
CC[C@H](Nc1nc(N)nc(C)c1C#N)c1nc2cccc(NCc3ccc(C(=O)NO)cc3)c2c(=O)n1-c1ccccc1 | 4.77% (active)
O=C(CN1CCOCC1)Nc1ccc(Cn2nnc3c2C(=O)c2nnn(Cc4ccc(NC(=O)CN5CCOCC5)cc4)c2C3=O)cc1 | 85.3% (inactive)
COc1ccc2[nH]c(=O)c(/C=C/C(=O)c3ccc(Nc4nccc(-c5ccc6ccccc6c5)n4)cc3)cc2c1 | 93.2% (inactive)
OC(c1cccc(C(F)(F)F)c1)c1cnccc1NC1CCCCCC1 (configuration not stated) | 28.7% (inactive)
CNC(=O)c1cc(Oc2ccc3nc(NC(=O)Nc4ccc(CN5CCOCC5)c(C(F)(F)F)c4)sc3c2)ccn1 | 26.6% (inactive)
O=c1c2cccc3c(Nc4ccccn4)ccc(c32)c2nc3ccccc3n12 | 46.6% (inactive)
CC(C)[C@@H]1CC[C@]2(C(=O)NCCCCN=C(N)N)CC[C@]3(C)[C@H](CC[C@@H]4[C@@]5(C)CCC(=O)C(C)(C)[C@@H]5CC[C@]43C)[C@@H]12 | 82.6% (inactive)
Cc1ccc2c(c1)n([O-])c1cc(Cl)ccc1[n+]2=O | 88.9% (inactive)
CC(C)(C)n1cc(-c2ccnc(NCCCNS(=O)(=O)c3cccc4ccccc34)c2)c(-c2cccc(O)c2)n1 | 44.8% (inactive)
COc1ccc(-c2cc(=O)[nH]c3c(OC)c4ccccc4c(OC)c23)cc1 | 31.3% (inactive)
